Bioassay records deposited in PubChem BioAssay by several laboratories.
A selection: hits, their analogues and other compounds. The true share with any hit is near 1.7%.
GALR2 blocker = GALR2 (human) receptor antagonism | O43603 | GALR2-expressing cells, antagonist mode | inhibition, % at 4 µM | actives 0.39% (n = 140,000) | AID 828; in the data active = inhibition above about 27%;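 note: cells stimulated with galanin 1-16 at roughly its EC80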
Target sequence (O43603 whole entry, looked up): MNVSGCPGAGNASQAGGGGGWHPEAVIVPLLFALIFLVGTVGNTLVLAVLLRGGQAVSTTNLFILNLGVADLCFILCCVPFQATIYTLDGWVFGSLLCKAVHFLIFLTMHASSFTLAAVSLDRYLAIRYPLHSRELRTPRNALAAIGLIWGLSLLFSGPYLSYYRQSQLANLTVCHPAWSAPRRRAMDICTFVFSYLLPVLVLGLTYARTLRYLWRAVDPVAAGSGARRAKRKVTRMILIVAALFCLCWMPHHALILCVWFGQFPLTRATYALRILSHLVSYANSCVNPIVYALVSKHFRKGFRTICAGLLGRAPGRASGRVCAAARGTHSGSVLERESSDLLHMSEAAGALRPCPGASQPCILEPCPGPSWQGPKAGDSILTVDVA
GALR2 agonist = agonists of human galanin receptor 2 (GALR2) | O43603 | GALR2-expressing cells, agonist activation read-out | activation, % (concentration not given with the values) | actives 0.48% (n = 140,000) | AID 803; in the data active = activation above about 5%, passing the limit was not always enough
MRP reversal = reverses drug resistance mediated by MRP; H69AR cells + 2 uM doxorubicin, CellTiter-Glo, 72 h; AID 602; differential viability (reversal), % at 10 µM; actives 0.04% (n = 85,000);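 active = viability drop by adding the cancer drug above about 55%, with treated viability meeting a 40% cutoff, limit read from the data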;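 note: larger differential means the compound sensitizes cells more to doxorubicin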
S1P2 agonist = activates the human S1P2 receptor; S1P2-expressing cell line, agonist reporter read-out; activation, % at 4.5 µM; actives 0.46% (n = 97,000); AID 729; in the data active = activation above about 16%
Target sequence (O95136 whole entry, looked up): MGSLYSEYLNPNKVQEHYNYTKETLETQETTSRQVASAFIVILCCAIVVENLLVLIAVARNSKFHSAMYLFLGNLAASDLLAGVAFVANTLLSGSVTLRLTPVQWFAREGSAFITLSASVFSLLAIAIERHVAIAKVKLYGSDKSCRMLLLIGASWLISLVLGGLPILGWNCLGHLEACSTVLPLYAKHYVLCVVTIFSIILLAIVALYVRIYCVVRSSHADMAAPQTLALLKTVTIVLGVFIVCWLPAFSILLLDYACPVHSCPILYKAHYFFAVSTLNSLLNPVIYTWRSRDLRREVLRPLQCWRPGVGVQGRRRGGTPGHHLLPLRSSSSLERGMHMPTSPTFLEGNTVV
S1P2 antag = S1P2 (human) receptor antagonism. cell-based S1P2 antagonist assay, inhibition at 5 uM. inhibition, % at 5 µM. actives 0.21% (n = 97,000). AID 736; in the data active = inhibition above about 45%;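 note: CRE beta-lactamase reporter cells expressing human S1P2 stimulated with S1P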
MRP-1 activ = MRP-1 activation | viability increase, % at 10 µM | H69AR cells + doxorubicin, viability rescue, CellTiter-Glo | actives 0.61% (n = 140,000);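 active = viability gain under doxorubicin at or above a set limit, the compound median plus 3 SD, cut at about 4.7% in these data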;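 note: MRP-1 overexpressing cells given doxorubicin 25 µM after compound pretreatment; 18-22 h compound pretreatment then 72 h with doxorubicin before readout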
Large screens that a line does not name were inactive.

COC(=O)N/N=C/c1ccc(-c2cc(Cl)ccc2Cl)o1	MRP-1 activ 4.9 (no result: MRP reversal, S1P2 agonist, S1P2 antag)
O=C(c1ccccc1)c1nc2ccccc2n(CCCn2c(=O)c(C(=O)c3ccccc3)nc3ccccc32)c1=O	none
O=C(/C(=C/O)N=Nc1ccccc1)c1ccncc1	MRP-1 activ 6.3
CC(SC1=NCCS1)C(=O)Nc1nnc(-c2ccc(F)cc2)s1 (configuration not stated)	none
Cc1ccc(-c2nc3ccc(NS(=O)(=O)c4ccccc4)cc3[nH]2)o1	none
CCC(=O)N1c2ccc(C)cc2C2=NNC(=S)NC21O (configuration not stated)	none (no result: MRP reversal)
CCCN1C(=O)/C(=N\OCC(=O)NC23CC4CC(CC(C4)C2)C3)c2ccccc21	MRP-1 activ 5.7 (no result: MRP reversal, S1P2 agonist, S1P2 antag)
CC1CCc2c(sc3nc(CSc4ncn[nH]4)[nH]c(=O)c23)C1 (configuration not stated)	MRP-1 activ 17.9 (no result: MRP reversal, S1P2 agonist, S1P2 antag)
COc1cccc(C2CC3(CC(C)(C)NC(=S)N3)Oc3cc(O)ccc32)c1 (configuration not stated)	none (no result: MRP reversal, S1P2 agonist, S1P2 antag)
Clc1ccc2oc(-c3cccnc3NCc3ccccc3)nc2c1	S1P2 agonist 25 (no result: MRP reversal)
CCN(CC)c1ccc2cc(C(N)=O)c(=O)oc2c1	S1P2 agonist 21
COC(=O)c1cnn(-c2cc(Oc3ccccc3)ncn2)c1N	MRP-1 activ 5.7 (no result: MRP reversal)
Cc1ccc2nc(-c3sc4nc(C)ccc4c3N)[nH]c2c1	none
O=c1ccn(-c2cccc(C(F)(F)F)c2)nc1-c1ccn(-c2ccccc2F)n1	S1P2 agonist 18.6 (no result: MRP reversal)
Cc1cc(Br)ccc1OCCCCNCCO	S1P2 agonist 69 (no result: MRP reversal)
CCOP(=O)(OCC)C(NC(=O)Nc1cccc(Cl)c1)C(N)=O (configuration not stated)	none (no result: MRP reversal, S1P2 agonist, S1P2 antag)
CCCCC1=C([O-])C2N=CC=CC2=[N+](c2ccccn2)C1=O (configuration not stated)	none (no result: MRP reversal, S1P2 agonist, S1P2 antag)
CCCCn1cnc2c([nH]c3ccccc32)c1=O	none
Cn1cnc([N+](=O)[O-])c1NC(C)(C)C	none
COc1ccccc1-n1cc(-c2ccc(Cl)cc2)[nH]c1=O	none (no result: MRP reversal, S1P2 agonist, S1P2 antag)
O=C(Nc1ccc(F)cc1)c1sc2cc(C(F)(F)F)cnc2c1-c1cccs1	S1P2 antag 84
CC1CCCC(NC(=S)NC(=O)c2ccccc2Br)C1C (configuration not stated)	none (no result: MRP reversal, S1P2 agonist, S1P2 antag)
c1ccc(Oc2cc(-n3cccn3)ncn2)cc1	none
CCOC(=O)C(=Cc1ccc(F)cc1)C(=O)OCC	none (no result: MRP reversal)
Cc1cccc(C(=O)c2c[nH]cc2-c2ccccc2)c1	none (no result: MRP reversal, S1P2 agonist, S1P2 antag)
CCN(CC)c1ccc2cc(NC(=O)CCC(=O)O)c(=O)oc2c1	GALR2 blocker 50 (no result: S1P2 agonist, S1P2 antag)
Cc1cc(Br)ccc1NC(=O)CNC(=O)CN1C(=O)NC2(CCCCCC2)C1=O	MRP-1 activ 7.5
CCOC(=O)c1ccc(Oc2nc(NC(C)(C)C)nc(N(C)C)n2)cc1	MRP-1 activ 7.0
COc1ccc(/C=N/NC(=O)c2ccc(COc3ccccc3Cl)o2)c(OC)c1C	GALR2 agonist 8.0 (no result: MRP reversal, S1P2 agonist, S1P2 antag)
O=C(N/N=C/c1ccc2c(c1)OCO2)C(O)c1ccccc1 (configuration not stated)	none (no result: MRP reversal, S1P2 agonist, S1P2 antag)
N#C/C(=C/c1ccc(-c2ccc(S(N)(=O)=O)cc2)o1)C(=O)Nc1ccccc1	none (no result: MRP reversal, S1P2 agonist, S1P2 antag)
COc1ccccc1OCC(=O)c1[nH]c(C)c(C(C)=O)c1C	S1P2 antag 50.6
COc1ccc(S(=O)(=O)N(C(C)=O)c2ccc(OC(C)=O)c3ccccc23)cc1[N+](=O)[O-]	none (no result: MRP reversal, S1P2 agonist, S1P2 antag)
CCCN1C(=O)/C(=N\OCC(=O)Nc2ccc(C(C)C)cc2)c2ccccc21	MRP-1 activ 6.5 (no result: MRP reversal, S1P2 agonist, S1P2 antag)
CCOC(=O)c1ccc(NC(=O)c2ccccc2[N+](=O)[O-])cc1	none (no result: MRP reversal, S1P2 agonist, S1P2 antag)
Cc1ccc(OCCOc2ccc(Br)cc2)c([N+](=O)[O-])n1	none (no result: MRP reversal, S1P2 agonist, S1P2 antag)
COc1ccc2cc(C(c3nnnn3C3CCCCC3)N3CCCCCC3)c3nnnn3c2c1 (configuration not stated)	GALR2 agonist 13.1 (no result: MRP-1 activ)
Cc1ccc(NC(=O)CSCC(=O)N2c3ccccc3CCc3ccccc32)cc1	none (no result: MRP reversal)
CON/C=C(\C=Nc1ccc(Cl)cc1)c1ncc(C(F)(F)F)cc1Cl	S1P2 antag 47 (no result: MRP reversal)
COc1ccc(Cc2nnc(NC(=O)c3c(-c4ccccc4)noc3C)s2)cc1OC	MRP-1 activ 9.5 (no result: S1P2 agonist, S1P2 antag)
C=CS(=O)(=O)c1ccc(Oc2ccc(S(=O)(=O)C=C)cc2)cc1	GALR2 blocker 91.0 (no result: MRP reversal, S1P2 agonist, S1P2 antag)
CC(=O)NC1=NN(c2ccccc2)C(=O)C1	none (no result: MRP reversal)
Cc1cc(SCC(=O)c2cccs2)n2nc(C)c(-c3ccc(Cl)cc3)c2n1	none (no result: MRP reversal, S1P2 agonist, S1P2 antag)
C/C(Cn1nc([N+](=O)[O-])cc1C)=N\NC(=O)c1cccc(Br)c1	none (no result: MRP reversal)
CCSc1nnc(NC(=O)[C@@H](NC(=O)c2ccc(C(C)(C)C)cc2)C(C)C)s1	none (no result: MRP reversal, S1P2 agonist, S1P2 antag)
Cc1nnc(NC(=O)C(C)Oc2ccc3c(C)cc(=O)oc3c2)s1 (configuration not stated)	MRP-1 activ 7.7
COc1ccc(NC(=O)c2sc3cc(C(F)(F)F)cnc3c2-c2cccs2)cc1	none
Cc1c(C(=O)OC(C)C)sc(N)c1C(=O)OC(C)C	MRP-1 activ 5.4 (no result: MRP reversal, S1P2 agonist, S1P2 antag)
Cc1cccc(N2CCN(C(=O)Cc3ccc(Br)cc3)CC2)c1C	MRP-1 activ 7.9
COc1ccccc1-c1cc(C(=O)NC(C)c2ccccc2)no1 (configuration not stated)	MRP-1 activ 5.1
O=C(Nc1ccc(N2CCOCC2)cc1)c1cccc(S(=O)(=O)N2CCC(Cc3ccccc3)CC2)c1	none
CCOc1ccc(-c2nc(-c3ccncc3)no2)cc1OCC	none
c1nc(NCC2CCCO2)c2[nH]cnc2n1 (configuration not stated)	none (no result: MRP-1 activ)
COC(=O)CSCc1nc2ccccc2[nH]c1=O	none (no result: S1P2 agonist, S1P2 antag)
COc1cc2c(C)nc(C)c(C#N)c2cc1OC	S1P2 agonist 21
CCc1nnc(NC(=O)c2ccc(S(=O)(=O)N3CCCCCC3)cc2)s1	MRP-1 activ 5.4
COc1ccccc1C(=O)N1CCCN(C(=O)c2ccccc2OC)CC1	S1P2 agonist 37
Cc1ccccc1-n1c(O)c(/C=N/N2CCCCC2c2cccnc2)c(=O)[nH]c1=O (configuration not stated)	none (no result: MRP reversal, S1P2 agonist, S1P2 antag)
Cc1ccc(Cn2cccc(-c3nc4ccccc4s3)c2=O)cc1	GALR2 agonist 65, S1P2 agonist 77 (no result: MRP reversal)
Cc1cccc(-n2c(N)cc(=O)nc2SCC(=O)Nc2nnc(C)s2)c1	MRP-1 activ 5.7
CCC1SC2=NC(C)=C(C(=O)OCCOC)C(c3ccc(C(=O)OC)cc3)N2C1=O (configuration not stated)	MRP-1 activ 7.8
C=CCNc1ncnc2c1[nH]c1ccccc12	none
CCS(=O)(=O)N1CCC(C(=O)NCCN2CCN(Cc3ccccc3)CC2)CC1	GALR2 agonist 6.2
O=C(COc1ccccc1-c1ccccc1)N/N=C/c1ccc2ccccc2c1	GALR2 agonist 6.8 (no result: MRP reversal, S1P2 agonist, S1P2 antag)
COc1ccc(-c2csc(NC(=O)c3cc(-c4cccs4)nc4ccccc34)n2)c(OC)c1	MRP-1 activ 4.8 (no result: MRP reversal, S1P2 agonist, S1P2 antag)
CCOC(=S)SCC(=O)N1CCc2ccccc2C1C1C(=O)CCCC1=O (configuration not stated)	none (no result: MRP reversal, S1P2 agonist, S1P2 antag)
COC(=O)C1=CN(Cc2cccs2)C=C(C(=O)OC)C1c1cccc(OC)c1OC	S1P2 agonist 20.8 (no result: MRP reversal)
